PubChem BioAssay AID1159580 (chemical genetic matrix, 2015)
Hit rate of the full screen: of about 5,500 compounds, about 2,000 (36%) were called active. Another 18% or so got no clear call; they are omitted. No stated cut-off is given here; in the data, active means normalized growth mostly below about 0.91 (no sharp cut-off); inconclusive means no clear call, values can overlap the other calls; inactive means mostly above about 0.92. The list shows a part of the results.

Assay: chemical genetic growth profiling, strain panel (AID 1159580);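 further: tested at 20 µM; growth read once vehicle control cultures reached saturation at 30 °C; 1 = growth at the plate median or of vehicle wells; lower values mean less growth of the strain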
Conditions: growth OD
[1] = S. cerevisiae deletion strains, locus YDL101C, strain DUN1, active compounds read low
[2] = S. cerevisiae deletion strains, locus YHR030C, strain SLT2, active compounds read low
[3] = S. cerevisiae deletion strains, locus YHR079C, strain IRE1, active compounds read low
[4] = S. cerevisiae deletion strains, locus YJL095W, strain BCK1, active compounds read low
[5] = S. cerevisiae deletion strains, locus YJR066W, strain TOR1, active compounds read low
[6] = S. cerevisiae deletion strains, locus YLR113W, strain HOG1, active compounds read low
[7] = S. cerevisiae deletion strains, locus YNL183C, strain NPR1, active compounds read low
[8] = S. cerevisiae deletion strains, locus YOR231W, strain MKK1, active compounds read low
[9] = S. cerevisiae deletion strains, locus YPL256C, strain CLN2, active compounds read low
[10] = S. cerevisiae deletion strains, locus YAR019C, strain CDC15, active compounds read low
[11] = S. cerevisiae deletion strains, locus YBL105C, strain PKC1, active compounds read low
[12] = S. cerevisiae deletion strains, locus YBR135W, strain CKS1, active compounds read low
[13] = S. cerevisiae deletion strains, locus YBR136W, strain MEC1, active compounds read low
[14] = S. cerevisiae deletion strains, locus YBR160W, strain CDC28, active compounds read low
[15] = S. cerevisiae deletion strains, locus YDL017W, strain CDC7, active compounds read low
[16] = S. cerevisiae deletion strains, locus YDL028C, strain MPS1, active compounds read low
[17] = S. cerevisiae deletion strains, locus YDL108W, strain KIN28, active compounds read low
[18] = S. cerevisiae deletion strains, locus YDL132W, strain cdc53, active compounds read low
[19] = S. cerevisiae deletion strains, locus YDL214C, strain PRR2, active compounds read low
[20] = S. cerevisiae deletion strains, locus YDR052C, strain DBF4, active compounds read low
[21] = S. cerevisiae deletion strains, locus YDR054C, strain cdc34, active compounds read low
[22] = S. cerevisiae deletion strains, locus YDR226W, strain ADK1, active compounds read low
[23] = S. cerevisiae deletion strains, locus YDR477W, strain SNF1, active compounds read low
[24] = S. cerevisiae deletion strains, locus YER123W, strain YCK3, active compounds read low
[25] = S. cerevisiae deletion strains, locus YER133W, strain GLC7, active compounds read low
[26] = S. cerevisiae deletion strains, locus YFL009W, strain cdc4, active compounds read low
[27] = S. cerevisiae deletion strains, locus YFL029C, strain CAK1, active compounds read low
[28] = S. cerevisiae deletion strains, locus YFR003C, strain YPI1, active compounds read low
[29] = S. cerevisiae deletion strains, locus YFR019W, strain FAB1, active compounds read low
[30] = S. cerevisiae deletion strains, locus YFR028C, strain CDC14, active compounds read low
[31] = S. cerevisiae deletion strains, locus YGR040W, strain KSS1, active compounds read low
[32] = S. cerevisiae deletion strains, locus YGR052W, strain FMP48, active compounds read low
[33] = S. cerevisiae deletion strains, locus YGR092W, strain DBF2, active compounds read low
[34] = S. cerevisiae deletion strains, locus YHR082C, strain KSP1, active compounds read low
[35] = S. cerevisiae deletion strains, locus YHR205W, strain SCH9, active compounds read low
[36] = S. cerevisiae deletion strains, locus YIL147C, strain SLN1, active compounds read low
[37] = S. cerevisiae deletion strains, locus YJL128C, strain PBS2, active compounds read low
[38] = S. cerevisiae deletion strains, locus YJL157C, strain FAR1, active compounds read low
[39] = S. cerevisiae deletion strains, locus YJR016C, strain ILV3, active compounds read low
[40] = S. cerevisiae deletion strains, locus YJR066W, strain TOR1 (second series), active compounds read low
[41] = S. cerevisiae deletion strains, locus YKL048C, strain ELM1, active compounds read low
[42] = S. cerevisiae deletion strains, locus YKL067W, strain YNK1, active compounds read low
[43] = S. cerevisiae deletion strains, locus YKL101W, strain HSL1, active compounds read low
[44] = S. cerevisiae deletion strains, locus YKL193C, strain SDS22, active compounds read low
[45] = S. cerevisiae deletion strains, locus YKL203C, strain TOR2, active compounds read low
[46] = S. cerevisiae deletion strains, locus YLR133W, strain CKI1, active compounds read low
[47] = S. cerevisiae deletion strains, locus YLR403W, strain SFP1, active compounds read low
[48] = S. cerevisiae deletion strains, locus YML070W, strain DAK1, active compounds read low
[49] = S. cerevisiae deletion strains, locus YMR001C, strain CDC5, active compounds read low
[50] = S. cerevisiae deletion strains, locus YMR205C, strain PFK2 (second series), active compounds read low
[51] = S. cerevisiae deletion strains, locus YMR277W, strain FCP1, active compounds read low
[52] = S. cerevisiae deletion strains, locus YNL006W, strain LST8, active compounds read low
[53] = S. cerevisiae deletion strains, locus YNL020C, strain ARK1, active compounds read low
[54] = S. cerevisiae deletion strains, locus YNL161W, strain CBK1, active compounds read low
[55] = S. cerevisiae deletion strains, locus YNL207W, strain RIO2, active compounds read low
[56] = S. cerevisiae deletion strains, locus YNL222W, strain SSU72, active compounds read low
[57] = S. cerevisiae deletion strains, locus YNL307C, strain MCK1 (second series), active compounds read low
[58] = S. cerevisiae deletion strains, locus YOL078W, strain AVO1, active compounds read low
[59] = S. cerevisiae deletion strains, locus YOL136C, strain PFK27, active compounds read low
[60] = S. cerevisiae deletion strains, locus YOR061W, strain CKA2, active compounds read low
[61] = S. cerevisiae deletion strains, locus YOR119C, strain RIO1, active compounds read low
[62] = S. cerevisiae deletion strains, locus YOR329C, strain SCD5, active compounds read low
[63] = S. cerevisiae deletion strains, locus YPL031C, strain PHO85, active compounds read low
[64] = S. cerevisiae deletion strains, locus YPL153C, strain RAD53, active compounds read low
[65] = S. cerevisiae deletion strains, locus YPL204W, strain HRR25, active compounds read low
[66] = S. cerevisiae deletion strains, locus YPL209C, strain IPL1, active compounds read low
[67] = S. cerevisiae deletion strains, locus YPR025C, strain CCL1, active compounds read low
[68] = S. cerevisiae deletion strains, locus YPR106W, strain ISR1, active compounds read low
[69] = S. cerevisiae deletion strains, locus YPR111W, strain DBF20, active compounds read low
[70] = S. cerevisiae deletion strains, strain NNK1, active compounds read low
[71] = S. cerevisiae deletion strains, strain TSCII, active compounds read low

Measured: normalized growth

N/C(=N/OC(=O)Nc1ccccc1)c1ccc(C2SCCS2)cc1
active: S. cerevisiae deletion strains, locus YAL013W, strain DEP1, active compounds read low 0.889 | S. cerevisiae deletion strains, locus YBR229C, strain ROT2, active compounds read low 0.892 | [1] 0.753 | S. cerevisiae deletion strains, locus YEL061C, strain CIN8, active compounds read low 0.833 | S. cerevisiae deletion strains, locus YGR078C, strain PAC10, active compounds read low 0.879 | [2] 0.343 | S. cerevisiae deletion strains, locus YHR087W, strain rtc3, active compounds read low 0.829 | S. cerevisiae deletion strains, locus YJR043C, strain POL32, active compounds read low 0.89 | S. cerevisiae deletion strains, locus YJR075W, strain HOC1, active compounds read low 0.772 | S. cerevisiae deletion strains, locus YKL190W, strain CNB1, active compounds read low 0.924 | S. cerevisiae deletion strains, locus YLR039C, strain RIC1, active compounds read low 0.767 | S. cerevisiae deletion strains, locus YLR085C, strain ARP6, active compounds read low 0.39 | S. cerevisiae deletion strains, locus YLR262C, strain YPT6, active compounds read low 0.759 | S. cerevisiae deletion strains, locus YML094W, strain GIM5, active compounds read low 0.801 | S. cerevisiae deletion strains, locus YMR219W, strain ESC1, active compounds read low 0.884 | S. cerevisiae deletion strains, locus YMR263W, strain SAP30, active compounds read low 0.87 | S. cerevisiae deletion strains, locus YMR307W, strain GAS1, active compounds read low 0.557 | S. cerevisiae deletion strains, locus YNL153C, strain GIM3, active compounds read low 0.652 | S. cerevisiae deletion strains, locus YNL298W, strain CLA4 (second series), active compounds read low 0.797 | S. cerevisiae deletion strains, locus YNR030W, strain Alg12, active compounds read low 0.81 | S. cerevisiae deletion strains, locus YPL055C, strain LGE1, active compounds read low 0.694 | S. cerevisiae deletion strains, locus YPR135W, strain CTF4, active compounds read low 0.436
inactive: S. cerevisiae deletion strains, locus YDL134C, strain PPH21, active compounds read low 0.972 | S. cerevisiae deletion strains, locus YDR150W, strain NUM1, active compounds read low 0.851 | S. cerevisiae deletion strains, locus YGR229C, strain SMI1, active compounds read low 1.01 | S. cerevisiae deletion strains, locus YNL322C, strain KRE1, active compounds read low 0.991 | S. cerevisiae strains, strain wild type, active compounds read low 0.988

O=C(Nc1ccccc1)OCC(CN1CCCCC1)OC(=O)Nc1ccccc1 (configuration not stated)
inactive: [2] 1 | [3] 1.03 | [4] 1 | [5] 0.925 | [6] 1.01 | [7] 0.949 | [8] 1.01 | [9] 0.988

N/C(=N/O)c1ccc(Oc2ccc(C3SCCS3)cc2)c([N+](=O)[O-])c1
inactive: [10] 1.01 | [11] 0.992 | [12] 0.979 | [13] 1.01 | [14] 0.997 | [15] 0.992 | [16] 1.01 | [1] 0.991 | [17] 0.99 | [18] 0.973 | [19] 0.992 | [20] 0.992 | [21] 0.988 | [22] 0.998 | [23] 1.01 | [24] 1.01 | [25] 0.994 | [26] 0.992 | [27] 1 | [28] 0.985 | [29] 1.02 | [30] 1 | [31] 1 | [32] 1.07 | [33] 0.993 | [2] 0.874 | [3] 1.06 | [34] 1.12 | [35] 1.01 | [36] 0.996 | [4] 1.01 | [37] 0.93 | [38] 1.01 | [39] 0.993 | [40] 1.01 | [5] 1.02 | [41] 0.988 | [42] 0.981 | [43] 0.986 | [44] 0.979 | [45] 1.11 | [6] 1.02 | [46] 1.01 | [47] 1.05 | [48] 1.01 | [49] 1 | [50] 0.994 | [51] 0.995 | [52] 0.988 | [53] 1.03 | [54] 0.981 | [7] 1.08 | [55] 0.984 | [56] 0.979 | [57] 1.02 | [58] 0.978 | [59] 1.02 | [60] 0.995 | [61] 1.04 | [8] 1.03 | [62] 0.991 | [63] 0.998 | [64] 0.988 | [65] 1 | [66] 0.984 | [9] 0.995 | [67] 0.985 | [68] 0.994 | [69] 0.978 | [70] 0.995 | [71] 1.01

Cc1ccc(NC(=S)C(C#N)C(=O)N2CCOCC2)c(C)c1 (configuration not stated)
inactive: [10] 0.993 | [11] 0.997 | [12] 0.988 | [13] 0.972 | [14] 0.991 | [15] 0.992 | [16] 0.988 | [1] 0.995 | [17] 0.991 | [18] 0.991 | [19] 1.04 | [20] 0.998 | [21] 0.99 | [22] 0.98 | [23] 1.05 | [24] 1.05 | [25] 1.05 | [26] 0.985 | [27] 0.995 | [28] 0.995 | [29] 1.01 | [30] 0.993 | [31] 1.05 | [32] 1.11 | [33] 1.02 | [2] 1.03 | [3] 1.04 | [34] 1.21 | [35] 0.908 | [36] 0.983 | [4] 1.02 | [37] 0.937 | [38] 1.02 | [39] 0.991 | [40] 1.05 | [5] 1.19 | [41] 1.01 | [42] 1.02 | [43] 1.01 | [44] 0.983 | [45] 1.09 | [6] 1.07 | [46] 1.03 | [47] 0.957 | [48] 1.05 | [49] 0.994 | [50] 1.03 | [51] 0.989 | [52] 0.991 | [53] 1.04 | [54] 0.991 | [7] 1.18 | [55] 0.985 | [56] 0.991 | [57] 1.02 | [58] 0.985 | [59] 1.05 | [60] 1.01 | [61] 1.11 | [8] 1.11 | [62] 0.993 | [63] 1.04 | [64] 1.03 | [65] 1.06 | [66] 0.99 | [9] 1.06 | [67] 0.997 | [68] 1.01 | [69] 1 | [70] 0.999 | [71] 0.994
